Here are results for nine compounds from PubChem BioAssay (NCI).

About 83,000 compounds went through this panel and 20% of them were active in at least one assay; those are over-represented in the sample as a whole.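 Assay: single dose, 48 h. Readout: percent growth (0 = no net growth; negative = cell death). Active: <10.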 Unmarked numbers belong to inactive results. Calls of active or inactive are those of the source.

Holding throughout (experiment): NCI-60 one-dose screen, 48 h (100 = growth as untreated, 0 = no growth, -100 = all killed)
Common to all, as to conditions: 10 µM unless noted

Assay [1] deals with SK-MEL-2 melanoma.
Assay [2] relates to EKVX NSCLC.
Assay [3] deals with SN12C renal.
Assay [4] deals with TK-10 renal.
Assay [5] concerns CAKI-1 renal.
Assay [6] concerns A498 renal.
Assay [7] has as its system CCRF-CEM leukemia.
Assay [8] concerns MOLT-4 leukemia.
Assay [9] concerns RPMI-8226 leukemia.
The subject of assay [10] is OVCAR-8 ovarian.
The test system of assay [11] is OVCAR-5 ovarian.
The subject of assay [12] is OVCAR-4 ovarian.
For assay [13], the system named is SK-OV-3 ovarian.
The subject of assay [14] is OVCAR-3 ovarian.
The subject of assay [15] is HS 578T breast.
Assay [16] deals with NCI/ADR-RES ovarian.
For assay [17], the system named is UO-31 renal.
The test system of assay [18] is ACHN renal.
For assay [19], the system named is SR leukemia.
Assay [20] relates to IGROV1 ovarian.

In the case of `Nc1ccn(-c2ccc(Br)cc2)c(=O)n1`, the growth is 87.9% in assay [1]; 95.8% in assay [2]; 115% in assay [3]; 113% in [4]; 87.2% in assay [5]; 99.5% in assay [6]. Besides, the growth in [7] was -23.5% (active); in [8], 107%; in assay [9] it was 95.9%; in assay [10], 117%; in assay [11] it was 84%; in [12], 104%. Moreover, the growth is 162% in [13], 48% in assay [14], 122% in assay [15] and 89.5% in assay [16].
In the case of `C=C1c2nc3ccccc3n2C=C(c2cccc(Cl)c2)N1Cc1ccc(OC)cc1`, the growth in assay [1] is 28.2%; in assay [2] it was 8.8% (active); in [3], 37%; in assay [17] it was 9.79% (active); in [18], 49.2%; in assay [5], 3.02% (active). Also, the growth in assay [6] is 91.7%; in assay [7], 47.2%; in assay [8] it was 8.13% (active); in assay [19] it was -17.4% (active); in [9] it was -15.6% (active); in assay [10], 9.77% (active). Besides, the growth in [11] is 35.3%; in [12], 32.4%; in assay [13] it was 5.13% (active); in assay [14], -28.1% (active); in [15], 15.5%; in [16], 10.2%.
Turning to `OCCN1CCN(c2nc(Nc3ccc(-c4nc5ccccc5[nH]4)cc3)c3cn[nH]c3n2)CC1`, the growth is -83.6% (active) in assay [1]; -80.4% (active) in assay [2]; -89.4% (active) in assay [17]; -97.2% (active) in [4]; -85.3% (active) in assay [18]; -97.3% (active) in [5]. For the same compound, the growth in [6] is -78.8% (active); in assay [7], -73.9% (active); in [8], -79.6% (active); in [19], -61.1% (active); in [9], -48.5% (active); in assay [10], -91% (active). In addition, the growth in [11] was -76.2% (active); in assay [12] it was -74.6% (active); in assay [13], -95.9% (active); in assay [20], -78% (active); in assay [14] it was -82.3% (active); in assay [15], -47% (active).
Consider `O=Nc1c(O)c(Cl)cc2ccccc12`, for which the growth in assay [1] is 93.4%; in assay [2], 111%; in assay [3], 82.6%; in [17], 64.3%; in assay [18] it was 65.3%; in assay [5], 76.5%. The growth in [6] is 77.2%; in [7], 39.4%; in [8], 45.7%; in assay [19] it was 71.7%; in [9], 40.1%; in assay [10], 68.6%. Moreover, the growth was 115% in assay [11]; 78.9% in [12]; 81.4% in assay [13]; 59.1% in assay [20]; 67.3% in [14]; 89.4% in assay [15]. The growth in [16] is 72.2%.
With `CCCN1CCN(c2ccc3nc(-c4ccc5nc(-c6ccc(OCC)cc6)[nH]c5c4)[nH]c3c2)CC1`, the growth in assay [1] is 78.9%; in assay [2] it was 59.1%; in assay [3] it was 61.2%; in assay [17] it was 87.2%; in assay [18], 34.6%; in [5], 49.3%. For the same compound, the growth in assay [6] was 65.6%; in assay [7], -32.4% (active); in [8] it was -0.259% (active); in [9], -38.8% (active); in [10], 0.816% (active); in [11] it was 62%. The growth in assay [12] was -34.6% (active); in assay [13], 67.7%; in assay [20], 52.1%; in assay [14], -83.5% (active); in [15], 70.4%; in assay [16], 41.7%.
With `O=C(/C=C/c1ccc(C(F)(F)F)cc1)Nc1ccc(C=C2c3ccccc3C(=O)c3ccccc32)cc1`, the growth in assay [1] was 25.5%; in [2], 53.6%; in assay [3], 89.6%; in [17], 72.6%; in [18], 74.8%; in assay [5], 56.2%. The growth in assay [7] was 32.6%; in assay [8], 47.5%; in assay [19], 18.6%; in [9], 10.4%; in assay [10] it was 55.7%; in assay [12], 47.5%. The growth in [13] was 77.9%; in assay [14], 44.1%; in assay [15], 78.5%; in assay [16], 60%.
Regarding `CN1CCN(c2ccc(Nc3c4ccccc4nc4ccccc34)cc2)CC1`, the growth was 106% in assay [1]; 102% in [3]; 97.5% in assay [17]; 102% in assay [4]; 102% in assay [18]; 107% in [5]. Further, the growth in assay [6] is 112%; in [7], 105%; in assay [19], 103%; in [9], 121%; in [10], 100%; in assay [11], 102%. The growth in assay [12] is 103%; in [13], 112%; in assay [20], 111%; in assay [14], 110%; in assay [15], 117%.
For `Cc1cc(C)nc(SC2=C(Nc3cccc(Cl)c3C)C(=O)N(Cc3ccccc3)C2=O)n1`, the growth in [1] was 69.6% [30 µM]; in assay [3] it was 70.1% [30 µM]; in assay [17] it was 14.7% [30 µM]; in assay [4] it was 60.5% [30 µM]; in assay [18] it was 65.2% [30 µM]; in assay [5], 60.8% [30 µM]. Further, the growth in assay [6] is 40.1% [30 µM]; in [7], 26.9% [30 µM]; in assay [8], 4.41% [30 µM] (active); in assay [19], 31.8% [30 µM]; in assay [9], 12.5% [30 µM]; in assay [10], 64.2% [30 µM]. The growth was 81.8% [30 µM] in [11]; 49% [30 µM] in assay [12]; 91.6% [30 µM] in assay [13]; 73% [30 µM] in [20]; 64.6% [30 µM] in assay [14]; 60.7% [30 µM] in [15]. In addition, the growth in assay [16] was 52.1% [30 µM].
As to `O=C(N(c1ccccc1)c1ccccc1)n1ccc2nc(Cl)nc(Cl)c21`, the growth was 58.6% in [1]; 53.8% in [3]; 57.1% in assay [17]; 73.7% in assay [4]; 65.2% in assay [18]; 53.4% in [5]. Also, the growth in assay [6] is 81%; in assay [7] it was 16%; in [8], 37.1%; in assay [19], 54.4%; in [9], 16.1%; in assay [10], 63.2%. In addition, the growth in assay [11] was 64.2%; in assay [12], 63.3%; in [13] it was 49.7%; in assay [20] it was 68.5%; in assay [14], 30%; in assay [15], 42.2%. Moreover, the growth in assay [16] is 35.8%.
